Out of some 16,000 compounds screened, about 5,700 (36%) were called active. About 24% were inconclusive and are not listed. Calls come from the whole dose curve; as a rule, active = well fitted curve in the direction sought with a large enough effect; inconclusive = small, poorly fitted or top-dose-only effect, or effect the other way; inactive = no such curve, though single readings can be large or run the other way. The list shows a part of the results.
The molecules below were run against Cytochrome P450 1A2 (Homo sapiens) (UniProt P05177) (assay: Cytochrome panel assay with activity outcomes). Conditions: recombinant CYP, pro-luciferin dealkylation, luminescence, p450-cyp1a2; series mostly up to 57.1 µM; activity, negative = inhibition: at the top concentration.
% is set by controls: 0 for no effect and ±100 for the full control effect.

Chain of Cytochrome P450 1A2 (Homo sapiens) (P05177 whole entry, looked up): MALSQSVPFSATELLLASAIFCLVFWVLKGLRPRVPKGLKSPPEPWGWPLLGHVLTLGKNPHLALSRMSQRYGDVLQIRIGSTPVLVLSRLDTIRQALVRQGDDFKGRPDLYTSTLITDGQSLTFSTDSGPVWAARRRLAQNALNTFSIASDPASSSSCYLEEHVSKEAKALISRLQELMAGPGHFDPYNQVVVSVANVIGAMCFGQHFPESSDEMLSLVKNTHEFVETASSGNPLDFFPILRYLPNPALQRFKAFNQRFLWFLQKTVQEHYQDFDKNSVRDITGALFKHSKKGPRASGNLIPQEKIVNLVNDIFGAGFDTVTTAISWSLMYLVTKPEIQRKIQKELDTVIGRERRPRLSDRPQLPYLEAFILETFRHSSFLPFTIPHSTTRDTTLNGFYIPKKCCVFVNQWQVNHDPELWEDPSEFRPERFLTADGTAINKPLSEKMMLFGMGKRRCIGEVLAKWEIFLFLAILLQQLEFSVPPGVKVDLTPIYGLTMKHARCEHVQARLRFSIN

| Structure (SMILES) | AC50 | activity, negative = inhibition |
| --- | --- | --- |
| COc1ccc(-c2nc3cnc(OC)nc3n(C)c2=O)cc1 | 2.51 µM (active) | – |
| CN1CCC2(CC1)CCN(S(=O)(=O)c1ccccc1)CC2 | – | -11% (inactive) |
| CC(C)NC(=O)N1CC2(CCN(C(=O)c3ccncc3)CC2)C1 | – | -3.34% (inactive) |
| O=S(=O)(O)[C@@H](c1ccccc1)[C@@H](O)c1ccccc1 | – | -13.9% [at 2.29 µM] (inactive) |
| COc1cc(NC(=O)Cc2c(C(=O)O)[nH]c3ccccc23)cc(OC)c1OC | – | -4.11% (inactive) |
| CCOC(=O)NNC1CC(=O)N(c2ccc(OC)cc2)C1=O (centres undefined) | – | -9.03% (inactive) |
| CCCC(=O)NCCc1c2n(c3ccc(OC)cc13)Cc1ccccc1-2 | 2.51 µM (active) | – |
| c1ccc(CCSc2nccn2-c2ccccc2)cc1 | 1.78 µM (active) | – |
| O=C(CCN1C(=O)/C(=C/c2cccc(Br)c2)SC1=S)NNC(=O)c1cccnc1 | – | -14.4% (inactive) |
| CC(C)(C)N1C(=O)[C@H]2[C@H]3[C@H](O)[C@H](O)C/C(=N/NC(=O)OCc4ccccc4)[C@@H]3CC[C@@H]2C1=O | – | -5.49% [at 11.4 µM] (inactive) |
| Cc1nn(C(=O)c2cccnc2)c(C)c1Sc1ccc(Br)cc1 | 7.08 µM (active) | – |
| COCCCNC(=O)C1CC(=O)N(CCc2ccc(OC)c(OC)c2)C1 (centres undefined) | – | -18.6% (inactive) |
| N=c1ccn2c(n1)O[C@@H]1[C@@H](O)[C@H](CO)O[C@H]12 | – | -3.76% (inactive) |
| O=[N+]([O-])/C=C\c1cc2ccccc2[nH]1 | 1.26 µM (active) | – |
| CCc1c2c(nc3ccc(OC)cc13)COC2 | 0.794 µM (active) | – |
| Cc1ccc(NC(=O)/C(=C\c2ccc([N+](=O)[O-])cc2)NC(=O)c2ccccc2)cc1 | – | -11% (inactive) |
| CN(C)c1ccc(-c2nc(NCc3cccnc3)c3ccccc3n2)cc1 | 1.58 µM (active) | – |
| COc1cccc(C2C3(C#N)C(N)=NC(OC)(OC)C23C#N)c1 (centres undefined) | – | -22.7% (inactive) |
| O=c1c2ccccc2sc2c(CO)ccc(NCCN3CCCCC3)c12 | 1.58 µM (active) | – |
| O=C(c1cnccn1)N1CCC[C@@]2(CCN(c3ncccn3)C2)C1 | – | -14.5% (inactive) |
| O=C(N[C@@]1(C(=O)O)C[C@@H]1c1ccccc1)c1ccccc1 | – | 2.45% [at 11.4 µM] (inactive) |
| Cc1ccccc1N1CCN(S(=O)(=O)C[C@@]23CC[C@H](C[C@H]2NC(=O)[C@@H](N)CCS(C)(=O)=O)C3(C)C)CC1 | – | -1.31% (inactive) |
| CCOC(=O)C(C)Sc1ncc(OC)c(Sc2ccc(Cl)cc2)n1 (centres undefined) | 12.6 µM (active) | – |
| CCCn1c(C)nc2c(c1=O)c1nc3ccccc3nc1n2CCC1=CCCCC1 | 25.1 µM (active) | – |

| Structure (SMILES) | AC50 | activity, negative = inhibition |
| --- | --- | --- |
| CN(C)C(=O)c1ccc(-c2ccc3ncnc(N(C)C)c3c2)cc1 | 20 µM (active) | – |
| COCCNC(=O)c1onc(CSc2ccc(Cl)cc2)c1C(=O)O | – | -11.6% (inactive) |
| O=C(Nc1ccnc(-c2cccnc2)n1)c1ccccc1Cl | 0.398 µM (active) | – |
| Cc1cc(NC(=O)Nc2ccc3c(ccn3C)c2)sn1 | 5.01 µM (active) | – |
| CCN(CC)C(=O)CSc1nc(O)cc(=O)n1CC | – | -4.98% (inactive) |
| Cc1c(Cl)cccc1NC(=O)CCC(=O)NNC(=O)c1ccco1 | – | -7.06% (inactive) |
| O=C(CSCc1c(F)cccc1Cl)NCC1CCCO1 (centres undefined) | 15.8 µM (active) | – |
| CCOC(=O)c1c(-c2ccccc2)csc1NC(=O)c1cccc(N2C(=O)CCC2=O)c1 | 8.91 µM (active) | – |
| Nc1ccc(N=Nc2c(S(=O)(=O)O)cc3ccccc3c2S(=O)(=O)O)cc1 | – | -20.9% [at 2.29 µM] (inactive) |
| CCCCOC(=O)c1ccc(O)cc1 | 0.0794 µM (active) | – |
| CCC(C(=O)c1ccccc1)N(C(=O)c1ccccc1Cl)N1C(=O)C2C3C=CC(C3)C2C1=O (centres undefined) | – | 4.91% (inactive) |
| COC(=O)c1[nH]c2ccc(Br)cc2c1NC(=O)CN1CCCc2ccccc21 | 5.01 µM (active) | – |
| CCOC(=O)Cn1nc(C)n(-c2ccc(C)cc2)c1=O | – | -15.3% (inactive) |
| CN(Cc1ccco1)c1ncnc2ccc(-c3cccnc3)cc12 | 0.316 µM (active) | – |
| OCCNc1ncnc2nc[nH]c12 | – | -5.82% [at 11.4 µM] (inactive) |
| Oc1ccc2ccccc2c1/C=C\c1ccc2c(Br)cc(Br)c(O)c2n1 | 3.98 µM (active) | – |
| Cc1ccc(C(c2nnnn2CC2CCCO2)N2CCN(C(=O)c3ccco3)CC2)cc1 (centres undefined) | – | -19.2% (inactive) |
| CO[C@H]1COC(=O)CCC[C@@H](C)[C@H](OC)COC(=O)[C@H]2CCCN2C(=O)C/C=C\[C@@H]1C | – | -4.29% [at 11.4 µM] (inactive) |
| C[C@H](NC(=O)Cn1cncn1)c1ccccc1 | – | -3.83% (inactive) |
| CCNc1ncc2nc(C)c(=O)n(CCC#N)c2n1 | 12.6 µM (active) | – |
| COc1cccc(CNc2ccc3nc(-c4ccc(N)cc4)c(OC)n3n2)c1 | 39.8 µM (active) | – |
| COc1cc(C2C(C(=O)OCCC#N)=C(C)NC3=C2S(=O)(=O)c2ccccc23)cc(OC)c1OC (centres undefined) | – | -20.5% (inactive) |
| CCCNC(=O)OC[C@@H]1O[C@H](CCO/N=C\C[C@H]2C=C[C@H](OC(C)=O)[C@@H](COC(C)=O)O2)C=C[C@@H]1Oc1ccc(OC)cc1 | – | -4.67% [at 11.4 µM] (inactive) |
| O=C(CSc1nnc(-c2ccccn2)n1Cc1ccco1)Nc1ccc2c(c1)OCO2 | – | -17.1% (inactive) |

| Structure (SMILES) | AC50 | activity, negative = inhibition |
| --- | --- | --- |
| COCCNC(=O)c1cc(-c2cccc(OC)c2)on1 | 12.6 µM (active) | – |
| COCCN(C(=O)Nc1ccc(OC)cc1OC)C1CCN(C(C)=O)CC1 | – | -16.2% (inactive) |
| COc1cc(/C=C/C(=O)O)cc(S(=O)(=O)NCCCO)c1OC | – | -10.6% (inactive) |
| CCCCOc1ccc(C(=O)N/C(=C\c2cccc([N+](=O)[O-])c2)C(=O)OCCC)cc1 | – | -18.3% (inactive) |
| CCOC(=O)[C@@]12C[C@@H]1/C(=N/O)c1ccccc1O2 | 3.98 µM (active) | – |
| Nc1nc(Cl)cc(NCCO)n1 | – | -22.6% [at 11.4 µM] (inactive) |
| Cc1ccccc1OCCNC(=O)c1ccccc1Sc1ccccc1C#N | 14.1 µM (active) | – |
| O=C1CN2CCN(CC2)CC(=O)Nc2ccc(cc2)S(=O)(=O)c2ccc(cc2)NC(=O)CN2CCN(CC2)CC(=O)Nc2ccc(cc2)S(=O)(=O)c2ccc(cc2)N1 | – | -13.1% [at 11.4 µM] (inactive) |
| CC(C)OCCCn1c(=S)[nH]c2ncccc2c1=O | 2.51 µM (active) | – |
| CCOC(=O)C1=C(c2ccccc2)N=c2s/c(=C\c3ccco3)c(=O)n2C1c1cccs1 (centres undefined) | 6.31 µM (active) | – |
| Cc1ccc(CS(=O)(=O)CCC(=O)NCCN2CCCC2)cc1 | – | -5.06% (inactive) |
| CNC(=O)[C@@H]1O[C@@H](n2cnc3c(NCc4ccc(N)cc4)ncnc32)[C@@H](O)[C@H]1O | – | 1.3% (inactive) |
| Nc1nc(SCCc2ccccc2)c2[nH]cnc2n1 | 3.16 µM (active) | – |
| C[C@H]1CC[C@H]2C(=O)N3[C@H](c4ccc(Br)cc4)[C@@H](C)CC[C@H]3C(=O)N2[C@@H]1c1ccc(Br)cc1 | – | -10.6% [at 11.4 µM] (inactive) |
| Nc1nc(Cl)nc2c1ncn2[C@@H]1O[C@@H](COP(=O)(O)OP(=O)(O)OP(=O)(O)O)[C@@H](O)[C@H]1O | – | -0.464% (inactive) |
| O=C1NC(c2ccc(Br)cc2)Nc2sc3c(c21)CCC3 (centres undefined) | 2.51 µM (active) | – |
| c1csc(CNc2ncncc2-c2ccoc2)c1 | 2 µM (active) | – |
| COc1ccccc1OCCN1C(=O)S/C(=C\c2ccco2)C1=O | 14.1 µM (active) | – |
| O=C(NCC1CCCO1)C1CCC(=O)N1CCc1ccccc1 (centres undefined) | – | -5.31% (inactive) |
| Cc1ccc(-c2noc(CN3CCN(C(c4ccccc4)c4ccccc4)CC3)n2)cc1 | – | -23.9% (inactive) |
| N[C@@H](Cn1ccc(=O)n(Cc2ccccc2C(=O)O)c1=O)C(=O)O | – | -16.3% (inactive) |
| CCCCCc1nc2c(=O)[nH]c3ccccc3c2o1 | 0.398 µM (active) | – |
| O=C(Nc1ncn[nH]1)c1ccc([N+](=O)[O-])cc1[N+](=O)[O-] | – | -24% (inactive) |
| COc1ccc2c(=O)cc(-c3ccncc3)oc2c1OC | 1.58 µM (active) | – |

| Structure (SMILES) | AC50 | activity, negative = inhibition |
| --- | --- | --- |
| O=c1cnc2cnc(Nc3ccccc3)nc2n1Cc1ccc(F)cc1 | 1 µM (active) | – |
| Cc1ccc(-c2nnc(-c3ccc(NC(=O)c4cccs4)cc3)o2)cc1 | – | -23.1% (inactive) |
| Cc1noc(NS(=O)(=O)c2ccc(N/C=C/C(=O)c3ccc4c(c3)OCO4)cc2)c1C | 12.6 µM (active) | – |
| COc1ccccc1C(=O)O/N=C1/CCCc2c1ccc(OC)c2[N+](=O)[O-] | 0.447 µM (active) | – |
| CCC[C@@H]1C[C@@]1(CCC)C(NS(=O)(=O)c1cccc2cccnc12)c1ccc(Cl)cc1 (some centres undefined) | – | -12.8% (inactive) |
| N#Cc1cccc(-c2nccc(NCc3ccccc3)n2)c1 | 0.501 µM (active) | – |
| O=c1[nH]n(-c2cccc(Cl)c2)c2ncccc12 | 5.01 µM (active) | – |
| C[C@@H](N1CCOCC1)[C@@](O)(c1ccccc1)c1ccccn1 | – | -2.48% [at 2.29 µM] (inactive) |
| Cc1ccc(C(=O)O/N=C\c2ccc(N3CCCCC3)c([N+](=O)[O-])c2)cc1 | 0.251 µM (active) | – |
| COCCNC(=O)CCCCCn1c(=S)[nH]c2ccccc2c1=O | 14.1 µM (active) | – |
| O=C(O)/C=C\c1c2ccc(=O)c(O)c-2oc2c(O)c(O)ccc12 | – | -19.8% [at 2.29 µM] (inactive) |
| C=CCNC(=S)N1CCN(c2ncc3c(=O)c(C(=O)O)cn(CC)c3n2)CC1 | – | -12.9% (inactive) |
| CSc1c(-c2ccccc2)nc2ccc(Cl)cc2c1C(=O)O | – | 10.5% (inactive) |
| C#CCCCO/N=C1/C[C@@H](O)[C@@H](O)[C@@H]2[C@@H]3C(=O)N(CC)C(=O)[C@H]3CC[C@H]12 | – | -27.8% [at 11.4 µM] (inactive) |
| COc1ccc(-n2c(=O)c(-c3ccc(Cl)cc3)nc3cnc(N4CCOCC4)nc32)cc1 | 15.8 µM (active) | – |
| CC(C)OCCCN1CN(S(=O)(=O)c2cccc(Cl)c2)c2nc3ccccc3nc21 | 14.1 µM (active) | – |
| COc1cccc(NC(=S)NNC(=O)C(C)n2nc(C)c([N+](=O)[O-])c2C)c1 (centres undefined) | – | -23.7% (inactive) |
| ON(CCc1ccncc1)Cc1ccccc1 | 1 µM (active) | – |
| Nc1ncnc2nc(N3CCN(CCO)CC3)[nH]c12 | – | -1.17% [at 2.29 µM] (inactive) |
| Oc1oc(-c2ccccc2)nc1C=Nc1ccccc1 | 0.316 µM (active) | – |
| CCCc1nnc(SCC(=O)N2C(C)CCCC2C)n1CCCOC (centres undefined) | – | 3.47% (inactive) |
| Cc1c(NC(=O)Nc2c(Cl)cccc2Cl)c(=O)n(-c2ccccc2)n1C | – | -6.85% [at 11.4 µM] (inactive) |

Reference: PubChem BioAssay AID1851 (National Center for Advancing Translational Sciences (NCATS), 2009)
